The record followed here is PubChem BioAssay (EPA / NIEHS).

Broadly, the AC50 is the concentration giving half of the maximal activity seen.

Active and inactive are the calls of the source. Rule for the calls: active = hit-call score of the fitted dose curve at least 0.9, where 1 is the maximum; inactive = score below 0.9.

This experiment can be described thus: ATG_RORE_CIS: Attagene CIS-FACTORIAL HepG2 Assay for human RAR-related Orphan Receptor Element (RORE) (AID 2282959). The following applies: HepG2 Attagene cis-factorial RORE reporter, mRNA; actives raise or lower the signal. As for the experimental part:
ATG_CIS is a cell-based, multiplexed-readout assay that uses HepG2, a human liver cell line, with measurements taken at 24 hours after chemical dosing in a 24-well plate.ATG_RORE_CIS is one of 52 assay component(s) measured or calculated from the ATG_CIS assay. It is designed to make measurements of mRNA induction, a form of inducible reporter, as detected with fluorescence intensity signals by Reverse transcription polymerase chain reaction (RT-PCR) and Capillary electrophoresis technology.Data from the assay component ATG_RORE_CIS was analyzed into 1 assay endpoint. This assay endpoint, ATG_RORE_CIS, was analyzed with bidirectional fitting relative to DMSO as the negative control and baseline of activity. Using a type of inducible reporter, measures of mRNA for gain or loss-of-signal activity can be used to understand the reporter gene at the transcription factor-level as they relate to the gene RORA and RORB and RORC. Furthermore, this assay endpoint can be referred to as a primary readout, because this assay has produced multiple assay endpoints where this one serves a reporter gene function. To generalize the intended target to other relatable targets, this assay endpoint is annotated to the nuclear receptor intended target family, where the subfamily is orphan.
Human liver HepG2 cells are transiently transfected with multiple reporter transcription units (MRTUs) in 6-well plates using FuGene 6 reagent (Roche; 3 ml FuGene/1 mg DNA). The MRTU constructs are regulated by a cis-regulating element (promoter). […] A major difference between the CIS and TRANS system is that in CIS activities of endogenous TFs are measured, whereas the TRANS assay evaluates changes in activities of exogenous, chimeric NR-Gal4 proteins. […] At the end of 24 hour incubation, total RNA was isolated using TriZol reagent (Invitrogen). The isolated RNA is then reverse-transcribed using oligo(dT) primer and Mo-MLV reverse transcriptase (Invitrogen) with DNAse I (Ambion) treatment for 30 min. The one-tenth of the produced cDNA was amplified by PCR using Taq DNA polymerase (Invitrogen) and two reporter sequence-specific primers. The PCR products were fluorescently labeled by primer extension with 6-arboxyfluorescein (6-FAM) 5'-labeled reporter sequence-specific primer (2 min at 95 C, 20 s at 68 C and 10 min at 72 C) and these products were digested with 5U of HpaI (New England Biolabs) for 2h at 37 C. The fragments were purified using Qiaquick PCR columns (Qiagen), analyzed on an ABI 3130xL genetic analyzer (Applied Biosystems) with peak positions identified by using a set of X-rhodamine (ROX)-labeled MapMarker1000 molecular weight standards (BioVentures). The raw capillary electrophoresis data was processed using Attagraph software (Attagene).
Turning to `CCCCCc1cc(O)cc(O)c1`, the AC50 is 50.4 µM (active).

As to `[CH3][Sn]([Cl])([Cl])[Cl]`, the molecule was classed as inactive. Consider `C=CCN(CC=C)C(=O)C(Cl)Cl`, for which the result was inactive. Regarding `Cc1cc(C)c(C2=C(OC(=O)CC(C)(C)C)C3(CCCC3)OC2=O)c(C)c1`, the molecule was called inactive. For `O=C(CCl)c1ccccc1`, the molecule was classed as inactive.

Turning to `Oc1cc(Cl)ccc1Cl`, the result was inactive.

Regarding `CCOC(=O)NC(=S)Nc1ccccc1NC(=S)NC(=O)OCC`, the call was inactive. Same read-out and setting: then `N#CC(c1ccccc1)c1ccccc1`, with “inactive”; and `C[N+](C)(C)CC(=O)[O-]`, with “inactive”.

With `CC(C)CCCCCCCOP(=O)(Oc1ccccc1)Oc1ccccc1`, the molecule was called inactive.

Regarding `Nc1ccccc1C(=O)OCCc1ccccc1`, the AC50 is 20.8 µM (active). On to `O=[N+]([O-])c1cc(C(F)(F)F)c(Cl)c([N+](=O)[O-])c1Cl`, for which the outcome was inactive. The same measure, in the same setting: the entry for `O=C(O)C(Br)Br` is “inactive”; for `CCCC=NO` it is “inactive”.

On to `CCCCOP(=O)(O)OCCCC`, for which the molecule was called inactive. On the same count and under the same terms, the entry for `Cc1ccc(C)c2ccccc12` is “inactive”; for `CCOP(O)OCC` it is “inactive”; for `C=COCCCl` it is “inactive”. Same read-out and setting: the entry for `C=CC(=O)OCC(CC)CCCC` (stereo not given) is “inactive”; for `CC1(C)CC(=O)CC(C)(C)N1[O]` it is “inactive”; for `CN1C[C@H](C(=O)N[C@]2(C)O[C@@]3(O)[C@@H]4CCCN4C(=O)[C@H](Cc4ccccc4)N3C2=O)C=C2c3cccc4[nH]cc(c34)C[C@H]21` it is “inactive”.

`CC(C)(c1cc(Cl)c(O)c(Cl)c1)c1cc(Cl)c(O)c(Cl)c1`: the result was inactive. The same measure, in the same setting: then `O=P1(NCCCl)OCCCN1CCCl` (stereo not given), with “inactive”; and `O=C(O)CCl`, with “inactive”. Still for that read-out and setting: the entry for `C=C(Cl)CCl` is “inactive”.

For `CCNCC`, the outcome was inactive. With `CCC(Br)(CC)C(=O)NC(N)=O`, the molecule was called inactive.

For `c1ccc(P(c2ccccc2)c2ccccc2)cc1`, the call was inactive. The same measure, in the same setting: then `COc1cc(OC)c(OC)cc1C=O`, with “inactive”; and `CCC(=O)c1ccc(Cl)cc1`, with “inactive”.

As to `CCOC(=O)C1OC1(C)c1ccccc1` (stereo not given), the call was inactive. On to `CC(C)CCCCCCCOC(=O)c1ccccc1C(=O)OCCCCCCCC(C)C`, for which the result was inactive. Same read-out and setting: then `CCOP(=O)(OCC)Oc1ccc([N+](=O)[O-])cc1`, with “inactive”.

Regarding `CC(C)C#N`, the outcome was inactive. Same read-out and setting: then `Nc1ccc([N+](=O)[O-])cc1N`, with “inactive”.

As for `O=c1[nH]c(Cl)c(Cl)cc1Cl`, the molecule was classed as inactive.

Regarding `Nc1c(Cl)c(Cl)c(Cl)c(Cl)c1Cl`, the molecule was classed as inactive. On the same count and under the same terms, the entry for `CCOC(=O)COc1ccc(Cl)cc1Cl` is “inactive”. On the same count and under the same terms, the entry for `CC(C)c1ccc(O)cc1` is “inactive”; for `O=C(NC(=O)c1c(F)cccc1F)Nc1ccc(Oc2ccc(C(F)(F)F)cc2Cl)cc1F` it is “inactive”.
